Compounds with a hit are over-represented: about 19% of the library has one in this group of screens.
DT40 TDP1 CPT: DT40-hTDP1 cell growth loss with CPT | chicken DT40 Tdp1-/-;hTDP1 cells + 20 nM CPT, ATP luminescence, 48 h | Potency, µM (titrated, usually from 46.2 µM), for inactives: at the top dose activity change, negative = growth inhibition, usual class: inhibitors | actives 12% (n = 420,000) | AID 686979; further: potency means the concentration at half of the fitted maximal effect; nearly all actives have a fitted effect of over 55% in size
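Cell growth measured by CellTiter-Glo luminescence after a minimum 48 h, 37 C compound exposure with 20 nM CPT in Tdp1-knockout DT40 cells stably expressing hTDP1, seeded 400/well; qHTS titration format.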
IL1B secr inh: inflammasome signaling inhibition, IL-1 beta readout. AID 743279. activity change, % at 57.5 µM. actives 4.7% (n = 360,000). THP-1 LPS/ATP IL-1B secretion, AlphaLISA, 16 h; active compounds read low; in the data active means activity change below about -50%; inconclusive means mostly about -30% to -49%
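Secreted IL-1B measured by AlphaLISA bead assay after 16 h compound exposure of THP-1 cells; compounds (final up to 57.5 uM) added 1 h before LPS (250 ng/mL) and ATP (1.25 mM) stimulation; lower signal means less secretion.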
HT1080-NT tox: kills 2HG-producing HT-1080-NT fibrosarcoma cells; HT-1080-NT fibrosarcoma viability, CellTiter-Glo ATP luminescence, 48 h; Potency, µM (series often up to 46.1 µM), for inactives: at the top dose activity, negative = less viability, usual class: cytotoxic; actives 1.6% (n = 360,000); AID 686970;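 further: NT is the 2HG producing partner of a matched IDH1 knockdown line; potency means the concentration at half of the fitted maximal effect; 0% = DMSO-treated cells and -100% = media-only wells without cells; nearly all actives have a fitted effect of over 55% in size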
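Viability by CellTiter-Glo luminescence after 48 h compound exposure at 37C of HT-1080-NT cells (750/well, RPMI, 5% FBS). % activity scaled between DMSO wells and medium-only wells, then curve-fitted and categorized by curve class.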
uPA generation: cell surface uPA generation inhibition. cell surface uPA generation assay, qHTS. Potency, µM (highest dose often 38.3 µM), for inactives: at the highest dose activity change, negative = inhibition, actives largely listed as inhibitors. actives 0.31% (n = 330,000). AID 540303; active means well fitted inhibition curve with a large enough effect; inconclusive means small, poorly fitted or top-dose-only effect; inactive means no such curve, though single readings can be large or run the other way; tested in mouse RAW 264.7 cells; further: potency means the concentration at half of the fitted maximal effect; nearly all actives have a fitted effect of over 55% in size
HT1080 IDH1KD tx: HT-1080 IDH1 knockdown cell toxicity (counter line); HT-1080 IDH1 knockdown viability, ATP luminescence, 48 h; Potency, µM (top dose mostly 46.1 µM), inactives show at the highest dose activity, negative = toxicity, usual class: cytotoxic; actives 2% (n = 360,000); AID 686971;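 further: potency means the concentration at half of the fitted maximal effect; 0% = DMSO wells and -100% = cell-free medium wells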
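Cytotoxicity counter-line: IDH1KD HT-1080, 48 h, CellTiter-Glo. Curves classed by r2, magnitude and activity.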
DT40 TDP1 no CPT: qHTS for Inhibitors of human tyrosyl-DNA phosphodiesterase 1 (TDP1): qHTS in cells in absence of CPT; DT40 Tdp1-/- hTDP1 cells, no CPT, ATP luminescence, 48 h; Potency, µM (series often up to 46.2 µM), without a hit: at the highest dose activity change, negative = growth inhibition, hits mostly inhibitors; actives 15% (n = 420,000); AID 686978, 2013; further: potency means the concentration at half of the fitted maximal effect; nearly all actives have a fitted effect of over 55% in size
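A cellular qHTS used chicken DT40 cells lacking endogenous Tdp1 but carrying stably transfected human TDP1. Compounds were applied without camptothecin, and cell growth kinetics were judged by ATP-dependent luminescence after ≥48 hr.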
The depositor's hits bear a star; ? = inconclusive; nt = no result given; ! = not active in a repeat; [ ] = dose if it differs, or a comment. Unless noted, the call rests on the fitted dose curve; in most records, active means well fitted curve in the direction sought with a large enough effect; inconclusive means small, poorly fitted or top-dose-only effect, or another doubt; inactive means no such curve, though single readings can be large; an effect the other way counts as inactive or inconclusive. Unless noted, on the % scale 0 is the no-effect control and ±100 the full control effect.

SMILES | DT40 TDP1 CPT | IL1B secr inh | HT1080-NT tox | uPA generation | HT1080 IDH1KD tx | DT40 TDP1 no CPT
COc1ccc(NS(=O)(=O)c2cccc(NC(=O)C34CCC(CC3)C4)c2)cc1 | ? | -3 | -19% | -1% | -23% | 21µM*
COc1ccc(-n2c(=O)c3sc4ccccc4c3n(Cc3ccccc3C)c2=O)cc1OC | -30% | nt | nt | nt | nt | -3%
COC(=O)CCNC(=O)CCc1ccc(S(=O)(=O)N2CCCCCC2)cc1 | -18% | 21 | -3% | -1% | 0% | -3%
Cc1nc(-c2ccccc2)nc2[nH]c(C(C)C)cc(=O)c12 | ? | -18 | -17% | -13% | 8% | 21µM*
CCS(=O)(=O)n1nc(-c2ccc(C)cc2)nc1N | -11% | ? | 21% | 1% | 19% | -18%
O=S(=O)(Nc1ccc(-n2cnnn2)cc1)c1ccc(F)c(F)c1F | -17% | 14 | 0% | -2% | 0% | 1%
Cn1ccnc1SCC(=O)N(C1CCCCC1)C1CCCCC1 | ? | -17 | 1% | 1% | 4% | 15µM*
CCc1ccc(NC(=O)c2cnc(SC)nc2C)cc1 | ? | 22 | 0% | 2% | -5% | -25%
CCOC(=O)c1cnc2ccc(OC)cc2c1Nc1ccc(N2CCN(C)CC2)cc1 | 23µM* | -24 | ? | -2% | 23µM* | 21µM*
CN(Cc1nc(-c2ccc(C(F)(F)F)cc2)no1)C1CCOCC1 | -16% | 25 | 9% | 0% | 9% | -1%
COc1cc(/C=C/C(=O)O)cc(S(=O)(=O)Nc2ccccc2C(=O)NCc2ccco2)c1OC | 0% | 0 | -3% | -4% | -3% | -3%
CN1CCCC2(CCN(S(=O)(=O)c3ccccc3)CC2)C1 | -6% | nt | nt | nt | nt | 11%
O=C1NC(c2cccc3ccccc23)Nc2ccc(Cl)cc21 (stereo not drawn) | 0.46µM* | 1 | 0.58µM* | -11% | 0.52µM* | 0.58µM*
Cc1cccc(C)c1NC(=O)CNC(=O)CCC(=O)c1cccs1 | 9% | 10 | -2% | -1% | 9% | 12%
O=C(C(=O)N1CCC(c2ccccc2)CC1)c1cccc([N+](=O)[O-])c1 | -8% | -4 | 15% | nt | 11% | ?
COc1cc(=O)n2c(c1C(=O)NCc1ccco1)CCN(Cc1cc3ccccc3[nH]1)CC2 | -3% | nt | nt | nt | nt | -5%
COc1ccc(C(CNC(=O)COc2ccc(-c3ccccc3)cc2)N2CCOCC2)cc1 (stereo not drawn) | ? | -61* | -27% | -2% | ? | ?
Cc1nn(-c2ccccc2)c(C)c1-c1nnc(-c2c(C)nn(-c3ccccc3)c2C)o1 | ? | 3 | -3% | 5% | 0% | 18µM*
CC(C)C[C@@H](COCc1ccc(C(F)(F)F)cc1)N1CCN(C(=O)c2ccc(C(F)(F)F)cc2)CCC1=O | ? | -76* | ? | nt | ? | ?
COc1ccccc1CNc1cc(-c2ccccc2)nc2nncn12 | 23µM* | nt | nt | nt | nt | 16µM*
CCOc1ccc(/C=N/NC(=O)CC(=O)NCc2ccccc2)cc1 | 7% | -22 | 0% | 5% | 0% | -1%
Cc1cc(C)cc(N/C(N)=N/c2nc(C)cc(C)n2)c1 | ? | -102* | 5% | ? | 1% | ?
O=C(OC1C2CCC1C1CN(CCc3ccccc3)CC12)c1ccccc1 (stereo not drawn) | ? | -67* | -11% | 0% | -18% | 16µM*
O=C(CC1N=C2c3ccccc3N=C(SCc3ccc(Cl)cc3)N2C1=O)NCc1ccco1 (stereo not drawn) | ? | -7 | -17% | -2% | -22% | ?
Cn1cc([N+](=O)[O-])c(C(=O)Nc2ccn(C34CC5CC(CC(C5)C3)C4)n2)n1 | -27% | -13 | ? | 1% | ? | ?
SMILES | DT40 TDP1 CPT | IL1B secr inh | HT1080-NT tox | uPA generation | HT1080 IDH1KD tx | DT40 TDP1 no CPT
CC(C)CCN(Cc1ccco1)S(=O)(=O)c1csc(C(N)=O)c1 | 18µM* | -13 | -5% | -1% | 0% | 23µM*
COCCNc1nc(-c2ccc(C(=O)N(C)C)cc2)nc2ccccc12 | -17% | nt | nt | nt | nt | -29%
Cc1cc2c(=O)n(Cc3ccco3)c(SCC(=O)NCc3ccco3)nc2s1 | -22% | -1 | ? | 2% | -25% | -21%
O=C(Nc1ccc(C2CC2(Cl)Cl)cc1)c1ccccc1Br (stereo not drawn) | 18µM* | ? | 4% | 4% | 12% | 13µM*
CN1C(=O)C2C3c4ccccc4C(c4ccccc43)[C@@H]2C1=O (stereo partly drawn) | ? | 18 | 9% | -23% | 6% | ?
O=C(CN1C(=O)c2cccnc2Oc2ccc(Cl)cc21)Nc1cccc(C(F)(F)F)c1 | ? | nt | nt | nt | nt | 18µM*
CCCCCCN1CCN(C2CN(Cc3ccccc3)S(=O)(=O)C2)CC1 (stereo not drawn) | ? | -12 | 11% | nt | 9% | ?
O=C(O)C1CC(=O)N(c2ccc3c(c2)OCCO3)C1 (stereo not drawn) | 13µM* | 7 | 14% | 2% | 14% | 13µM*
CN(Cc1ccco1)C(=O)[C@H](Cc1ccccc1)NC(=O)CC[C@H]1O[C@@H](n2ccc(=O)[nH]c2=O)[C@H](O)[C@@H]1O | -2% | -4 | 19% | nt | 10% | 11%
O=C(O)CCN1C(=O)c2ccccc2Sc2ncccc21 | 5% | 24 | 5% | 9% | -3% | 6%
CN1C(=O)Cc2cc(S(=O)(=O)CCC(=O)Nc3ccc(Cl)cc3)ccc21 | -27% | nt | nt | nt | nt | 2%
CC(C)(C)CC(C)(C)c1ccc(O)c(Cc2ccc(Cl)cc2Cl)c1 | ? | -72* | 3.7µM* | ? | 18µM* | ?
COc1ccc(Cl)cc1NC(=O)CN(C)C(=O)c1ccc(OCc2ccccc2)c(OC)c1 | ? | -4 | -13% | 11% | -23% | 23µM*
CNC(=O)C[C@@H]1C(=O)N(c2ccc(Br)cc2)CC1(C)C | 6% | 3 | -2% | nt | 2% | -5%
CCCOc1cc(N)ccc1C(=O)OCCN(CC)CC | 0.13µM*! | 23 | -3% | 25% | -2% | ?

Source: PubChem BioAssay (National Center for Advancing Translational Sciences (NCATS))
